# Laboratory results from PubChem BioAssay (NCATS).
# Values joined by “and” are separate entries in the source; they are usually repeats but may differ in a detail not shown here. Equal entries are not always repeated. Inconclusive results are not listed. A call without a number means that no potency is given here. Active and inactive are the calls of the source. Unless noted, the call rests on the fitted dose curve; in most records, active means well fitted curve in the direction sought with a large enough effect; inconclusive means small, poorly fitted or top-dose-only effect, or another doubt; inactive means no such curve, though single readings can be large; an effect the other way counts as inactive or inconclusive.
# Tests used:
# [1] = molecular target: alpha-glucosidase (Oryza sativa, rice) (UniProt Q653V4); experiment: Counterscreen for Glucocerebrosidase Inhibitors: qHTS Assay for Rice alpha-Glucosidase at pH 5.0 (AID 997)
# In short: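 Endpoint fluorogenic assay at pH 5.0: compounds (0.7 nM to 77 uM) titrated against 4 nM rice enzyme and 400 uM 4-MU-alpha-glucoside for 20 min at room temperature; NaOH/glycine stop, read ex 365/em 440 nm, Hill-fitted AC50.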
# [2] = Validation of Assay for Modulators of Lamin A Splicing (AID 1459; active means well fitted curve in the direction sought with a large enough effect in the signal ratio; the % refers to the signal ratio;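 further: cells exposed to compound for two days before reading; ratio rise marks activators and ratio drop marks inhibitors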)
# In short: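 S3 HeLa cells stably expressing a lamin A-EGFP splicing minigene and DsRed2 were seeded at 600 cells/well in Opti-MEM with 2% FBS, pin-dosed, and incubated 48 hrs at 37 °C, 5% CO2. Laser-scanning cytometry (488 nm) gave GFP/RFP total intensity ratio.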
# [3] = qHTS Assay for Lipid Storage Modulators (AID 1519; calls by dose curve); details: Drosophila S3 cells, BODIPY lipid droplet/cell ratio, laser cytometry, cells loaded with oleic acid
# In short: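 Cells seeded at 5,000 per well were treated with compounds over a concentration series and loaded with oleic acid (400 uM, as added). Lipid droplet fluorescence (488 nm excitation, 500-530 nm channel) was read by laser-scanning cytometry and normalized to 20 uM Triacsin C.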
# [4] = molecular target: DNA repair nuclease/redox regulator APEX1 (Homo sapiens) (UniProt P27695); experiment: qHTS Validation Assay for Inhibitors of the Human Apurinic/apyrimidinic Endonuclease 1 (APE1) (AID 1705;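 further: TAMRA fluorescence gain over two minutes as APE1 cuts a quenched THF abasic duplex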)
# Chain of DNA repair nuclease/redox regulator APEX1 (Homo sapiens) (P27695 whole entry, looked up): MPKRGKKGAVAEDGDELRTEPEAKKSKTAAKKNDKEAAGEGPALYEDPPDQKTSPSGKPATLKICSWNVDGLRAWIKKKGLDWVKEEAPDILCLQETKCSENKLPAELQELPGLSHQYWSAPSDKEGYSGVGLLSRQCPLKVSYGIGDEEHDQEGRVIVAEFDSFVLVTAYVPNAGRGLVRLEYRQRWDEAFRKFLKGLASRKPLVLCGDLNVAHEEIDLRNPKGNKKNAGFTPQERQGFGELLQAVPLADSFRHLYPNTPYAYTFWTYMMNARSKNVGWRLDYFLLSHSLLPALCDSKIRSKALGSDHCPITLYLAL
# In short: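 Human APE1 was preincubated with compound for 15 min at room temperature, then 50 nM (final) THF-abasic double-stranded DNA substrate bearing 5'-TAMRA and 3'-BHQ-2 was added. Incision-driven fluorescence rise (ex 525/em 598 nm) was read kinetically.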
# [5] = Counterscreen for APE1 Inhibitors: Fluorescent Dye Displacement Validation Assay (AID 1707)
# In short: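 Counterscreen flags promiscuous DNA binders: compounds displacing ThO from duplex DNA (abasic THF site, 50 nM) reduce 540 nm emission (480 nm excitation). ThO 250 nM final; Tris-HCl pH 7.5 with NaCl, MgCl2 and Tween-20.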
# [6] = molecular target: Endonuclease 4 (Escherichia coli (strain K12)) (UniProt P0A6C1); experiment: Counterscreen for APE1 Inhibitors: qHTS Validation Assay for Inhibitors of Endonuclease IV (AID 1708)
# In short: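 The reaction buffer contained 50 mM Tris-HCl pH 7.5, 50 mM NaCl, 2 mM MgCl2, 1 mM DTT and 0.01% Tween-20. Incision of a 50 nM fluorophore/quencher THF substrate by 2 nM enzyme was measured kinetically.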
# [7] = qHTS for differential inhibitors of proliferation of Plasmodium falciparum line 7G8 (AID 1815);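 further: parasite growth measured after three days of incubation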; further: potency means the concentration at half of the fitted maximal effect
# [8] = qHTS for differential inhibitors of proliferation of Plasmodium falciparum line GB4 (AID 1816); details: Potency: Plasmodium falciparum GB4 proliferation inhibition;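 further: parasite growth measured after 72 h incubation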; further: potency means the concentration at half of the fitted maximal effect
# [9] = qHTS for differential inhibitors of proliferation of Plasmodium falciparum line 3D7 (AID 1876); further: potency means the concentration at half of the fitted maximal effect
# [10] = qHTS for differential inhibitors of proliferation of Plasmodium falciparum line D10 (AID 1877);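 further: parasites grown with compound for 72 h before DNA staining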; further: potency means the concentration at half of the fitted maximal effect
# [11] = qHTS for differential inhibitors of proliferation of Plasmodium falciparum line Dd2 (AID 1882); details: Potency: Plasmodium falciparum Dd2 proliferation inhibition; further: nearly all actives have a fitted effect of over 65% in size; further: potency means the concentration at half of the fitted maximal effect;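 on activity change, negative = inhibition: compound exposure of 72 h on infected erythrocytes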
# In short: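 RBC culture, 0.3% parasitemia / 2.5% Hct final; cpd added by pin tool in DMSO; 72 h, 37 C, 5% CO2; lysis buffer + SYBR Green I, o/n RT dark; FI 485/535; norm. to artemisinin 0.29 uM and DMSO.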
# [12] = qHTS for differential inhibitors of proliferation of Plasmodium falciparum line W2 (AID 1883); details: Potency: Plasmodium falciparum W2 proliferation inhibition;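 further: parasites grown with compound for 72 h before lysis and staining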; further: potency means the concentration at half of the fitted maximal effect
# [13] = qHTS for differential inhibitors of proliferation of Plasmodium falciparum line HB3 (AID 1886); details: Potency: Plasmodium falciparum HB3 proliferation inhibition;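 further: parasites grown with compound for 72 h before SYBR Green readout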; further: potency means the concentration at half of the fitted maximal effect
# [14] = qHTS Assay for Modulators of Human Peripheral Myelin Protein 22 (PMP22) Expression/Activity (AID 1967; active means well fitted curve in the direction sought with a large enough effect in the signal ratio; the % refers to the signal ratio)
# In short: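 MSC80 mouse Schwann cells stably carrying Pmp22 promoter–green click beetle luciferase plus EF-alpha–red luciferase control were dosed for 24h at 37 °C. Dual-colour luminescence was filter-overlap corrected; %Activity came from green/red ratio versus untreated cells.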
# [15] = molecular target: Ferritin light chain (Equus caballus) (UniProt P02791); experiment: qHTS Validation Assay for Identification of Novel General Anesthetics (AID 2323)
# Chain of Ferritin light chain (Equus caballus) (P02791 2-175 limits assumed): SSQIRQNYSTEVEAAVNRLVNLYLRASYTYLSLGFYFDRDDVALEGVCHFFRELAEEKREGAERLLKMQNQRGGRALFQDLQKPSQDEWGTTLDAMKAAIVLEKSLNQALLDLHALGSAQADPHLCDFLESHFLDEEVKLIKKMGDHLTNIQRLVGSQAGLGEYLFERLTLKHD
# In short: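 Competitive displacement of profluorescent 1-aminoanthracene (1-AMA, 50% saturated solution in PBS) from 10 uM horse-spleen apoferritin. Compounds incubated 10 min at room temperature; fluorescence read at 380 nm excitation/535 nm emission, normalized to free 1-AMA and complex, fitted with four-parameter Hill equation.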
# [16] = molecular target: ATP-dependent DNA helicase Q1 (Homo sapiens) (UniProt P46063); experiment: qHTS Validation Assay for Inhibitors of RecQ-Like Dna Helicase 1 (RECQ1) (AID 2353)
# Chain of ATP-dependent DNA helicase Q1 (Homo sapiens) (P46063 whole entry, looked up): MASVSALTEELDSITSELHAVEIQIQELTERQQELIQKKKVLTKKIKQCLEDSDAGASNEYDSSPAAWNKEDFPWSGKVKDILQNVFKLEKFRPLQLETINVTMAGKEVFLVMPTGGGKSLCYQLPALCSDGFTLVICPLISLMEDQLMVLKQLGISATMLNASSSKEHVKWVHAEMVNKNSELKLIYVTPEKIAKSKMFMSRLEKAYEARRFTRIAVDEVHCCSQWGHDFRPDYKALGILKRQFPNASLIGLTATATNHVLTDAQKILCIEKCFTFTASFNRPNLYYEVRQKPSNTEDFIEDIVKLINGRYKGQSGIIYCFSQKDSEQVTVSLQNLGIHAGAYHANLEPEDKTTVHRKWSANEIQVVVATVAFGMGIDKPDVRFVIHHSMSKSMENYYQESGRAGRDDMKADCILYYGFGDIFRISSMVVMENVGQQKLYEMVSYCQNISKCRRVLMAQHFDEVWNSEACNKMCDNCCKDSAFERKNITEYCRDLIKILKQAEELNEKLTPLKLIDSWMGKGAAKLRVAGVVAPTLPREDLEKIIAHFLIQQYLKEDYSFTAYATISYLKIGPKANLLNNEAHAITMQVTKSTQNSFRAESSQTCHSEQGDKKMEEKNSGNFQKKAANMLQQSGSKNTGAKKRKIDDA
# In short: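 RECQ1T1 50 nM; forked duplex (20 bp + 30-nt ss tails) 200 nM, ATP 2 mM final; pH 8.0, 2 mM MgCl2, 2.5 ug/ml poly(dI-dC); 15 min compound preincubation; discontinuous kinetic read over 2 h at RT.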
# [17] = molecular target: RecQ-like DNA helicase BLM (Homo sapiens) (UniProt P54132); experiment: qHTS Validation Assay for Inhibitors of Bloom's syndrome helicase (BLM) (AID 2364)
# Chain of RecQ-like DNA helicase BLM (Homo sapiens) (P54132 whole entry, looked up): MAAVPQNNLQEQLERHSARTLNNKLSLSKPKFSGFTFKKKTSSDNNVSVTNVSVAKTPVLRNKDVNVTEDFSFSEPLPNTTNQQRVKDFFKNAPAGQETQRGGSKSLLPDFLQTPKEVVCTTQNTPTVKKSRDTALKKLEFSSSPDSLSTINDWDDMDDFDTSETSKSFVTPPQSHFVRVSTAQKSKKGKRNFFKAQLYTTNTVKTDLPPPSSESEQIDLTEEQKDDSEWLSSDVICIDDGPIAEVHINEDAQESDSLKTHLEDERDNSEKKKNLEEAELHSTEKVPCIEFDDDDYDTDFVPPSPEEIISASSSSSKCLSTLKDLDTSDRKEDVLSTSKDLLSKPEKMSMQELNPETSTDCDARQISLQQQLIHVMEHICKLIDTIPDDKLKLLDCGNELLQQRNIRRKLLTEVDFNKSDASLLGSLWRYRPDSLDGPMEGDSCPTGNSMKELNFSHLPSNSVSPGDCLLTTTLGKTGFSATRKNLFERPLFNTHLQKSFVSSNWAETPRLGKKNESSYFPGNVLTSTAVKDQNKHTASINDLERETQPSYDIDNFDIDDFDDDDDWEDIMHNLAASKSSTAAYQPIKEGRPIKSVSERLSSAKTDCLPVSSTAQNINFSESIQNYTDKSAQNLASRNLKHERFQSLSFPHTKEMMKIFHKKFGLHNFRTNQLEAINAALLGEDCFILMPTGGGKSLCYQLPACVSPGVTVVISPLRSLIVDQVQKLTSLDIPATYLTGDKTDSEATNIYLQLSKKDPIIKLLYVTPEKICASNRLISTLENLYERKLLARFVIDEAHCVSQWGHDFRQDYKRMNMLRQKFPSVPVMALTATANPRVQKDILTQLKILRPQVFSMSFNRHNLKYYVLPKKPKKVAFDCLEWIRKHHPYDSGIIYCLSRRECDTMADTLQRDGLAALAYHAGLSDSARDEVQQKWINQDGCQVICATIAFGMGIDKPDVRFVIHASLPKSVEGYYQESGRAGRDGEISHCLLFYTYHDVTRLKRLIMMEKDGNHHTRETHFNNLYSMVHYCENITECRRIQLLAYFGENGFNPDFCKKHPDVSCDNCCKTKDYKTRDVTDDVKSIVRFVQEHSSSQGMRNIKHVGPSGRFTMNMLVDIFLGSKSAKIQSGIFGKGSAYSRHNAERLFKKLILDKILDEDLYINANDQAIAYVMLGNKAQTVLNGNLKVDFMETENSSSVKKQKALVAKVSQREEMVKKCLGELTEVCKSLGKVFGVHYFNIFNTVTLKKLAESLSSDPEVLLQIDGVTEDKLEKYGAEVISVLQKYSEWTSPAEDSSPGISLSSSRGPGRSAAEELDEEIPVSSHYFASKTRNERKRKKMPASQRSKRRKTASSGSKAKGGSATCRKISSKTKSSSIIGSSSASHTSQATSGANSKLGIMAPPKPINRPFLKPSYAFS
# In short: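 Forked 20-bp duplex substrate (200 nM, TAMRA/BHQ-2) plus 2 mM ATP added after 15 min compound preincubation with 50 nM enzyme, pH 8.0, poly(dI-dC) 2.5 ug/ml. Strand separation followed by fluorescence (525/598 nm) over 2 h, normalized to enzyme-free and DMSO controls.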
# [18] = measured here: cell count channel max response
# [19] = measured here: lipid channel max response
Compound,outcome [1],outcome [2],"activity change, negative = inhibition ([3]; at 57.5 µM (top of the series))","max response [3, 18]","max response [3, 19]",Potency [4],Potency [5],Potency [6],Potency [7],Potency [8],Potency [9],Potency [10],Potency [11],Potency [12],Potency [13],outcome [14],Potency [15],Potency [16],Potency [17],"activity change, negative = inhibition ([3]; at 25.7 µM (top of the series))"
Cc1nc(N=Nc2ccc(S(=O)(=O)O)cc2S(=O)(=O)O)c(COP(=O)(O)O)c(C=O)c1O,inactive,inactive,0.0773% (inactive) and 2.25% (inactive),-1.61% and 6.03%,-3.14% and 17.5%,inactive,inactive,inactive,inactive,inactive,inactive,inactive,inactive,inactive,inactive,inactive,inactive,inactive,inactive,
Cc1cc2c(cc1Cl)N(C(=O)Nc1ccnc3ccccc13)CC2,inactive,inactive,3.56% (inactive),57.9%,64%,inactive,inactive,inactive,inactive,inactive,inactive,inactive,inactive,,inactive,,inactive,inactive,,
CN1CCCC1CCOC(C)(c1ccccc1)c1ccc(Cl)cc1 (centres undefined),,inactive,0.234% (inactive),-30.3%,-27.1%,inactive,inactive,inactive,5.01 µM (active),5.62 µM (active),3.98 µM (active),11.2 µM (active),10 µM (active),2.51 µM (active),5.01 µM (active),,inactive,inactive,,
O=C(O)/C=C/c1ccc(O)c(O)c1,inactive,inactive,3.74% (inactive) and 0.322% (inactive),0.683% and 6.48%,7.03% and 6.69%,inactive,inactive,inactive,inactive,inactive,inactive,inactive,inactive,inactive,inactive,,inactive,inactive,inactive,
CCSC(=N)N,inactive,inactive,3.43% (inactive) and 3.42% (inactive) and 1.1% (inactive),11.3% and -10.8% and -6.69%,15.2% and -3.11% and -5.48%,inactive,inactive,inactive,inactive,inactive,inactive,inactive,inactive,,inactive,inactive,inactive,inactive,,
COc1ccccc1N1CCN(CCCCNC(=O)c2ccc3ccccc3c2)CC1,inactive,inactive,,1.63%,1.88%,inactive,inactive,inactive,7.08 µM (active),10 µM (active),2 µM (active),10 µM (active),10 µM (active),2.51 µM (active),5.01 µM (active),,,inactive,inactive,0.195% (inactive)
COc1ccc(C(=O)NCc2cccnc2)cc1C(=O)NCc1cccnc1,inactive,inactive,1.17% (inactive),-2.62% and -3.84%,-2.28% and -1.65%,inactive,inactive,inactive,,inactive,inactive,inactive,inactive,,inactive,inactive,inactive,inactive,,1.2% (inactive)
CSC(=N)N,inactive,inactive,-0.307% (inactive),53.5%,52.9%,inactive,inactive,inactive,inactive,inactive,inactive,inactive,inactive,inactive,inactive,inactive,,inactive,,
N[C@@H](CS(=O)O)C(=O)O,inactive,inactive,4.63% (inactive) and 1.31% (inactive),10.5% and -12.6%,17.1% and -9.76%,inactive,inactive,inactive,inactive,inactive,inactive,inactive,inactive,inactive,inactive,inactive,inactive,inactive,inactive,
CC[N+](CC)(CC)CC(=O)Nc1c(C)cccc1C,inactive,inactive,4.67% (inactive),-3.7%,2.48%,inactive,inactive,inactive,inactive,inactive,inactive,inactive,inactive,inactive,inactive,inactive,inactive,inactive,,
CCCCCC(O)CCCC(=O)O (centres undefined),,inactive,0.833% (inactive),-25.3%,-24.6%,inactive,inactive,inactive,inactive,inactive,inactive,inactive,inactive,inactive,inactive,inactive,inactive,inactive,inactive,
CC(N)=NCCCC[C@@H](N)C(=O)O,,inactive,-0.966% (inactive),1.29%,2.75%,inactive,inactive,inactive,inactive,inactive,inactive,inactive,inactive,inactive,inactive,inactive,inactive,inactive,,
C=C(C)C1CC=C(C(=O)O)CC1 (centres undefined),,inactive,0.974% (inactive) and 1.72% (inactive),16.2% and 48.1%,18.4% and 48.7%,inactive,inactive,inactive,inactive,inactive,inactive,inactive,inactive,inactive,inactive,inactive,inactive,inactive,inactive,
C[C@H](O)C(=O)C1=Nc2c(nc(N)[nH]c2=O)NC1,inactive,inactive,3.44% (inactive),8.97%,8.64%,inactive,inactive,inactive,inactive,inactive,inactive,inactive,inactive,,inactive,inactive,inactive,inactive,,
